# Measurements taken from article PMC4081100, “A DNA-binding-site landscape and regulatory network analysis for NAC transcription factors in Arabidopsis thaliana”.
# Columns and labels:
# Test in all cases: universal protein binding microarray (PBM); transcription factors of Arabidopsis thaliana; high values mean tight binding
# [1] = biological target: T1, GST-ANAC092(1-176) (Arabidopsis thaliana, UniProt Q9FKA0 1-176); conditions: protein: recombinant; tags: GST; chain copies: 2; dsDNA, one strand shown
# T1 sequence: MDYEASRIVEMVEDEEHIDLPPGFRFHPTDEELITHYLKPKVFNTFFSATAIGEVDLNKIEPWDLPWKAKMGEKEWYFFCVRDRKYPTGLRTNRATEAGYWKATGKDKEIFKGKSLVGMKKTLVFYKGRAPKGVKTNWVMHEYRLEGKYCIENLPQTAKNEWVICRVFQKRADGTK
# Summary of the method: (§1)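 GST-tagged proteins (NAC-domain, full-length or DNA-binding-domain) were induced in cells, with zinc acetate supplied for zinc-finger proteins, then purified on glutathione–Sepharose 4B. Each was tested in duplicate at 200 to 500 nM final on custom all-10-mer Agilent 4 × 180K arrays rendered double-stranded by primer extension. The binding value is the normalised enrichment score (E-score) across gapped and ungapped 8-mers.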
# [2] = biological target: T2, GST-ANAC019 NAC domain (Arabidopsis thaliana, UniProt Q9C932 14-162); conditions: protein: recombinant; tags: GST; chain copies: 2; dsDNA, one strand shown
# T2 sequence: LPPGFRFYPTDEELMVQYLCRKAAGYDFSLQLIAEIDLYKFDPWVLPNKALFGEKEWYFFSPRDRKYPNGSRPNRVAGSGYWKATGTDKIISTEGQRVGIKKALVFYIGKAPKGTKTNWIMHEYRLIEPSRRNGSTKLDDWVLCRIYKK
# Summary of the method: as §1
# [3] = biological target: T3, GST-ANAC055(1-171) (Arabidopsis thaliana, UniProt Q9LDY8 1-171); conditions: protein: recombinant; tags: GST; chain copies: 2; dsDNA, one strand shown
# T3 sequence: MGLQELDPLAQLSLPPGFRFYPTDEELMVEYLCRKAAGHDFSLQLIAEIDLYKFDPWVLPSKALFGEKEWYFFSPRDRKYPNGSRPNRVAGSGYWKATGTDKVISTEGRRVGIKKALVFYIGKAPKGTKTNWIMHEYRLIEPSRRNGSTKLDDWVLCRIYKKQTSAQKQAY
# Summary of the method: as §1
# [4] = biological target: T4, GST-ATAF1 NAC domain (Arabidopsis thaliana, UniProt Q39013 7-158); conditions: protein: recombinant; tags: GST; chain copies: 2; dsDNA, one strand shown
# T4 sequence: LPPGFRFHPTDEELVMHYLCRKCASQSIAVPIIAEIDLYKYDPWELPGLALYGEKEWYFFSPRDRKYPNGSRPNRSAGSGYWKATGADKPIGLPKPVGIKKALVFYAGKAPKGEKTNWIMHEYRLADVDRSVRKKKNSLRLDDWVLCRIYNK
# Summary of the method: as §1
# [5] = biological target: T5, GST-ANAC092(1-285) full length (Arabidopsis thaliana, UniProt Q9FKA0 1-285); conditions: protein: recombinant; tags: GST; chain copies: 2; dsDNA, one strand shown
# T5 sequence: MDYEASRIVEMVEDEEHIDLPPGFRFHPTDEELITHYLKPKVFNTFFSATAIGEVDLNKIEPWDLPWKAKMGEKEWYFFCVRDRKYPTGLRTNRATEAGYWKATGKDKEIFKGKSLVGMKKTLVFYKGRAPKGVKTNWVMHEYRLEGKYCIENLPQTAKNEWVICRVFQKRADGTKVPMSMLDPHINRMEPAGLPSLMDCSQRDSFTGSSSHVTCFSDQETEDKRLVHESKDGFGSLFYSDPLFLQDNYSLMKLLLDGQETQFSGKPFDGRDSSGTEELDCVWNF
# Summary of the method: as §1
# [6] = biological target: T6, GST-NAP(1-166) (Arabidopsis thaliana, UniProt O49255 1-166); conditions: protein: recombinant; tags: GST; chain copies: 2; dsDNA, one strand shown
# T6 sequence: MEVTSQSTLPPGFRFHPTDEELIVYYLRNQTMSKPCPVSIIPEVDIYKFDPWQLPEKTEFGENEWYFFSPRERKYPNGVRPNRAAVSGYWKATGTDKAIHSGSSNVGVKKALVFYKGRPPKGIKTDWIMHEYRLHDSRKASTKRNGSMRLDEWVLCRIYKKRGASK
# Summary of the method: as §1
# [7] = biological target: T7, GST-NST2(1-184) (Arabidopsis thaliana, UniProt Q9M274 1-184); conditions: protein: recombinant; tags: GST; chain copies: 2; dsDNA, one strand shown
# T7 sequence: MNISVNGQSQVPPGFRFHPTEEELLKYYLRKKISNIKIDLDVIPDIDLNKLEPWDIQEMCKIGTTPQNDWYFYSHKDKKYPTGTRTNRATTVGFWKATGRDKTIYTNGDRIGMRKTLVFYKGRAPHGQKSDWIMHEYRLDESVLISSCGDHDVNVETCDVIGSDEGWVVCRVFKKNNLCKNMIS
# Summary of the method: as §1
# [8] = biological target: T8, GST-SND1(1-203) (Arabidopsis thaliana, UniProt Q9LPI7 1-203); conditions: protein: recombinant; tags: GST; chain copies: 2; dsDNA, one strand shown
# T8 sequence: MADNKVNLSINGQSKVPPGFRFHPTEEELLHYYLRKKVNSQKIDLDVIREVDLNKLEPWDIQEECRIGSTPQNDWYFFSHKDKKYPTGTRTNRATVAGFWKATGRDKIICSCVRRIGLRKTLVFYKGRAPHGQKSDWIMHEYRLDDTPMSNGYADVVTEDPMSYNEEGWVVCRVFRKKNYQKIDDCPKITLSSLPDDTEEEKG
# Summary of the method: as §1
# [9] = biological target: T9, GST-VND3 NAC domain (Arabidopsis thaliana, UniProt Q9FH59 12-162); conditions: protein: recombinant; tags: GST; chain copies: 2; dsDNA, one strand shown
# T9 sequence: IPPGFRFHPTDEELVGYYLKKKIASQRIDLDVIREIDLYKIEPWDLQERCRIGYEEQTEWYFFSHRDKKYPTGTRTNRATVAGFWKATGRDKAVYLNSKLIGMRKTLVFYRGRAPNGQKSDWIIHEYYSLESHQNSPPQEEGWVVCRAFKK
# Summary of the method: as §1
# [10] = biological target: T10, GST-VND7 NAC domain (Arabidopsis thaliana, UniProt Q9C8W9 9-158); conditions: protein: recombinant; tags: GST; chain copies: 2; dsDNA, one strand shown
# T10 sequence: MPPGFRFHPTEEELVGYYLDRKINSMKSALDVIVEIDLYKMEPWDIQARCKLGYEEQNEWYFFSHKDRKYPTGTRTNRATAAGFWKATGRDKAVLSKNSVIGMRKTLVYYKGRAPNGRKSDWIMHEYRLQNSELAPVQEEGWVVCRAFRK
# Summary of the method: as §1
# [11] = biological target: GST-WRKY1(266-371) (Arabidopsis thaliana, UniProt Q9SI37 266-371); conditions: protein: recombinant; tags: GST; dsDNA, one strand shown
# GST-WRKY1(266-371), sequence (Q9SI37 266-371): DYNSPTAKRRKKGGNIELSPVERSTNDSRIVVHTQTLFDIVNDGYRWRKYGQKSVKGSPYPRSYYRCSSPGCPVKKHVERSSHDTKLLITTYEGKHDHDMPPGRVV
# Summary of the method: as §1
# [12] = biological target: GST-NTL6(1-168) (Arabidopsis thaliana, UniProt Q9SCK6 1-168); conditions: protein: recombinant; tags: GST; chain copies: 2; dsDNA, one strand shown
# GST-NTL6(1-168), sequence (Q9SCK6 1-168): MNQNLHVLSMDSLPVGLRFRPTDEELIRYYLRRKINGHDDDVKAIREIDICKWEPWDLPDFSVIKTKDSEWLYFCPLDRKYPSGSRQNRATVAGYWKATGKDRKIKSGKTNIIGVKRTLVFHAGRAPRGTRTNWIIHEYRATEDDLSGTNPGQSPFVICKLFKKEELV
# Summary of the method: as §1
# [13] = biological target: T11, GST-NTL8 NAC domain (Arabidopsis thaliana, UniProt Q9XIN7 14-156); conditions: protein: recombinant; tags: GST; chain copies: 2; dsDNA, one strand shown
# T11 sequence: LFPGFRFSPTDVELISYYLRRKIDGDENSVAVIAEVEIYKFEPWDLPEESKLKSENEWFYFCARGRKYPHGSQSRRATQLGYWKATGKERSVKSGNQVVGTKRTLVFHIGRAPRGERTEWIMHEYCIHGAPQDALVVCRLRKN
# Summary of the method: as §1
Sequence,binding signal [1] [E-score],binding signal [2] [E-score],binding signal [3] [E-score],binding signal [4] [E-score],binding signal [5] [E-score],binding signal [6] [E-score],binding signal [7] [E-score],binding signal [8] [E-score],binding signal [9] [E-score],binding signal [10] [E-score],binding signal [11] [E-score],binding signal [12] [E-score],binding signal [13] [E-score]
GCGTGCAC,0.372,0.255,0.158,0.154,0.415,0.145,0.169,0.198,0.16,0.216,0.0555,–,–
AAGTCTAC,0.0876,–,0.158,0.0826,–,–,0.103,0.0865,0.0561,0.0651,0.412,0.202,–
ATTACGTC,0.366,0.329,0.353,0.356,0.405,0.376,0.333,0.432,0.37,0.357,0.0595,–,–
GTAAGTAA,0.246,0.0906,0.199,0.245,0.334,–,0.239,0.307,0.279,0.186,0.122,0.474,0.195
ATAAGTAA,0.318,–,0.181,0.246,0.363,–,0.29,0.311,0.264,0.18,0.142,0.434,0.167
TACGTCAA,0.363,0.216,0.194,0.291,0.417,0.241,0.341,0.44,0.23,0.205,0.402,–,–
GTCGCGTA,0.307,–,–,0.195,0.414,0.171,0.109,0.422,0.102,0.233,0.145,0.0763,–
AACACGTC,0.397,0.33,0.325,0.316,0.428,0.262,0.0538,0.12,0.343,0.312,0.131,–,–
GTCAACAC,0.238,0.138,0.173,0.092,0.23,0.163,0.134,0.134,0.133,0.154,0.478,–,–
ACACGACA,0.421,0.452,0.438,0.339,0.417,0.36,0.19,0.14,0.399,0.424,0.0821,0.0953,0.0912
GTACGTTA,0.42,0.0888,0.226,0.325,0.426,0.173,0.316,0.415,0.253,0.148,–,0.0779,–
GACGCAAA,0.382,0.0555,–,0.0741,0.411,0.233,0.123,0.289,0.135,0.099,0.117,–,–
ACGTCTCC,0.21,0.411,0.353,0.368,0.33,0.273,0.167,0.182,0.34,0.322,0.0802,–,0.052
TAGCGTAA,0.453,0.0774,0.173,0.281,0.454,0.221,0.412,0.492,0.297,0.347,–,0.123,–
